# This is part of a sample that, as a whole, favours compounds with a hit. Of some 83,000 tested, about 20% had one in any assay.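 Assay: single dose, 48 h. Readout: percent growth (0 = no net growth; negative = cell death). Active: <10.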 Unmarked numbers belong to inactive results. Active and inactive are the calls of the source.
# Tested on: MCF7 breast
# Assay: NCI-60 one-dose screen, 48 h (100 = growth as untreated, 0 = no growth, -100 = all killed)
# Details: 10 µM unless noted
row,Structure (SMILES),growth
1,O=CC1(C2(C=O)c3ccccc3-c3ccccc32)c2ccccc2-c2ccccc21,-52.4% (active)
2,N#Cc1c(-c2cccs2)cc(-c2cccnc2)[nH]c1=O,92.4%
3,CCOC(=O)c1cnc2ccccc2c1Cl,99.1%
4,Cn1cccc1C(=O)C1C(c2cccc([N+](=O)[O-])c2)C2C3CCCCC3CN2C12C(=O)Nc1ccc(Cl)cc12 (stereo not given),34.1%
5,Cc1ccccc1/C=C1\CN(C(=O)OC(C)(C)C)C/C(=C\c2ccccc2C)C1=O,19.2%
6,Cc1ccc(-c2cc(-c3ccc(Cl)cc3)nc(NC(=O)c3cccnc3)n2)cc1,86.3%
7,O=c1c2cc(-c3ccccc3)sc2nc2sc(-c3ccccc3)nn12,97.6%
8,COc1ccc2nc(NC(=O)CSc3nnc4n3S(=O)(=O)c3ccccc3N4C)sc2c1,96.6%
9,Cc1ccc(/C=C2\CN(C(=O)OC(C)(C)C)C/C(=C\c3ccc(C)cc3)C2=O)cc1,15.7%
10,O=C(Nn1c2c(sc1=Nc1ccccc1)C(=O)c1ccccc1C2=O)c1cc2ccc1CCc1ccc(cc1)CC2,45.6%
11,O=C1Nc2ccc(I)cc2C1=O,71.5%
12,Fc1ccc2[nH]cc(-c3nonc3-c3c[nH]c4ccc(Br)cc34)c2c1,12.6%
13,O=C(/C=C/c1ccc(Cl)cc1)c1cccc(Nc2nc(Nc3ccccc3)nc(Nc3ccccc3)n2)c1,-16.9% (active)
14,O=[N+]([O-])c1ccc(S(=O)(=O)N2CCN(C3=NS(=O)(=O)c4ccccc4N3c3ccccc3)CC2)cc1,101%
15,Oc1ccc(CCn2c(O)c(/C=C3\CN=c4ccccc4=N3)sc2=S)cc1,16.7%
16,CCOC(=O)/C=C1\S/C(=N\Nc2cc(=O)[nH]c3ccc(Cl)cc23)N(c2ccccc2)C1=O,34.3%
17,CCOC(=O)c1cn2ncnc(Oc3ccc(NC(=O)NC4CCCCC4)c(Cl)c3)c2c1C,51.7%
18,Fc1cc2c(cc1Cl)N(c1ncnc3ccc(-c4cnc5[nH]ncc5c4)cc13)CC2,30.9%
19,CC1=C(Nc2ccc(N3CCN(C)CC3)cc2)C(=O)c2cncnc2C1=O,61.9%
20,COc1ccc(C(=O)Nc2ncc(Cc3ccc(F)cc3)s2)cc1,12.3%

row,Structure (SMILES),growth
1,Cc1ccc(CNc2ccc(Cl)cc2NCc2ccc(C)c(O)c2)cc1O,9.21% (active)
2,COc1cc(NC(C)CCCNC(C)C)c2ncccc2c1OC (stereo not given),93.5%
3,Cc1ccc(NC(=S)NNC(=S)NNc2ccccc2)cc1C,98.9%
4,COc1ccc(/C=N/C2=C(C#N)C(c3cccc(Cl)c3)c3c(ccc4ccccc34)O2)cc1 (stereo not given),11.1%
5,C#CCOc1ccc2ncnc(Nc3cccc(NC(=O)C=C)c3)c2c1,60.5%
6,Cc1nc2c(=O)[nH]c(SCC(=O)Nc3cccc(F)c3)nc2[nH]c1=O,92.7%
7,CC1(C)c2[nH]c3ccccc3c2C[C@]2(C)[C@H]3CC=C4[C@@H]5C[C@@](C)(C(N)=O)CC[C@]5(C)CC[C@@]4(C)[C@]3(C)CC[C@@H]12,29.3%
8,CCOC(=O)c1cc(-c2ccc([N+](=O)[O-])cc2)n(-c2ccc(C(=O)O)c(O)c2)c1C,53.9%
9,Nc1c(C(=O)Nc2ccncc2)sc2nc3c(cc12)CCCCCC3,78.5%
10,COc1cccc(NC(=O)Cn2cc(CN3CCN(c4ccnc5cc(Cl)ccc45)CC3)nn2)c1,86.7%
11,COC(=O)c1cc(-c2ccc(OC)cc2)[nH]c1N/N=C/c1c(Cl)cccc1Cl,1.03% (active)
12,O=C1CC(N2C(=O)/C(=C/C(Cl)=C\c3ccc([N+](=O)[O-])cc3)SC2=S)C(=O)N1c1ccc(Cl)cc1 (stereo not given),18.1%
13,Clc1ccc2c(c1)N(c1ncnc3ccc(-c4cnc5[nH]ncc5c4)cc13)CC2,18.2%
14,O=C1Nc2ccc(Br)cc2/C1=N/c1n[nH]c(=S)s1,91.7%
15,O=C1C(Cl)=C(Oc2ccccc2)C(=O)c2ccccc21,73%
16,Cn1cc(-c2csc(-c3ccc(Cl)cc3)n2)c2cccnc21,-35.2% [100 µM] (active)
17,Brc1ccc2[nH]cc(-c3nonc3-c3c[nH]c4ccccc34)c2c1,29.3%
18,COc1ccc(C2=Nc3c/c(=C\c4c(O)[nH]c5ccc(Cl)cc45)ccc3=N2)cc1,0.287% (active)
19,CC(C)NC1CCC(Nc2ccnc3cc(Cl)ccc23)CC1 (stereo not given),93.3%
20,Cc1cc(=O)[nH]c2c(C#N)cnn12,93.2%

# From PubChem BioAssay (NCI)
